From PubChem BioAssay AID686978 (National Center for Advancing Translational Sciences (NCATS), 2013)
Several values for one entry are separate records, joined by “and”; a condition that tells them apart may be missing. Equal entries are not always repeated. Out of some 420,000 compounds screened, about 64,000 (15%) were called active. Where a call stands in place of a potency, no number is given. Not shown: some 27% with an inconclusive outcome. Calls come from the whole dose curve; as a rule, active = well fitted inhibition curve with a large enough effect; inconclusive = small, poorly fitted or top-dose-only effect; inactive = flat fitted curve, though single readings scatter. Only a selection was taken, and actives are over-represented in it overall.

Assay: qHTS for Inhibitors of human tyrosyl-DNA phosphodiesterase 1 (TDP1): qHTS in cells in absence of CPT; note: nearly all actives have a fitted effect of over 55% in size
Details: DT40 Tdp1-/- hTDP1 cells, no CPT, ATP luminescence, 48 h; series mostly up to 46.2 µM
Procedure, shortened: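 Cells were dispensed at 400 per well, compounds added by pin tool, plates incubated ≥48 hr at 37 °C, then CellTiter-Glo added for 30 min at room temperature before luminescence reading. Line: DT40 Tdp1-/- complemented with hTDP1; camptothecin omitted.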
Potency is the fitted concentration of half-maximal effect.

Compound | Potency | activity change, negative = growth inhibition
c1ccc(CC2CCCCN2)cc1 (stereo not given) | inactive | –
CCOCCCNC(=O)c1c(NC(=O)c2nc(SC)ncc2Cl)sc2c1CCCC2 | 11.6 µM (active) | –
CNC(=O)N(C)c1nnc(C(C)(C)C)s1 | inactive | –
CCCCCCCCCCCCn1ccc(=N)cc1 | 0.411 µM (active) | –
O=C1C[C@@H]2OCC=C3CN4CC[C@]56c7ccccc7N1[C@H]5[C@H]2[C@H]3C[C@H]46 (tested in a mixture with another compound) | inactive | –
CC(=O)NC(=O)NC(C)Cc1ccccc1 (stereo not given) | inactive | –
Cc1cc(C)c2c(c1)NP(=S)(c1ccccc1)N2 (stereo not given) | inactive | –
Cc1cc(OCc2cc(C(=O)O)oc2C)c2c3c(c(=O)oc2c1)CCCC3 | inactive | –
CC(=C1C(=O)c2ccccc2C1=O)N1CCN(CCN=Cc2c(O)n(C)c(=O)n(C)c2=O)CC1 | inactive | –
Cc1cccc2c(CCN)c[nH]c12 | inactive | –
O=C(CN1CCCCC1)Nc1ccc(Br)cc1C(=O)c1ccccc1Cl | inactive | –
Oc1cc2c(cc1CN1CCN(c3ccccc3)CC1)OCO2 | inactive | –
CCCC(C)n1[nH]c(=O)c2c1NC(=O)CSC2c1ccc(OC)c(OC)c1 (stereo not given) | inactive | –
O=C1/C(=C\c2ccc3c(c2)OCO3)N2CCC1CC2 | inactive | –
Cc1ccc(NC(=O)CN(C)CC(=O)Nc2cccc(F)c2)cc1[N+](=O)[O-] | 1.16 µM (active) | –
COC12CC[C@@]3(C[C@@H]1C(C)(O)C(C)(C)C)[C@H]1Cc4ccc(O)c5c4[C@@]3(CCN1CC1CC1)[C@H]2O5 (stereo not given in full) | 24.1 µM (active) | –
CC(C)c1ccc(OCC(=O)N2CCN(C)CC2)c(Br)c1 | inactive | –
COc1ccc(N=Cc2c(O)n(C)c(=O)[nH]c2=O)cc1 | inactive | –
CCN1CCN(Cc2cc(OC)c3c(c2)OCO3)CC1 | inactive | –
Clc1ccc([C@@H]2C[C@H]3CC[C@@H]2N3)cn1 | inactive | –
Cc1ncsc1CCCl | inactive | –
O=C(Nc1cccc2ccccc12)N1CCC2(CC1)OCCO2 | inactive | –
COc1ccc(CCn2c(O)c(C=NCCCn3ccnc3)c(=O)[nH]c2=O)cc1OC | inactive | –
COC(=O)COc1cc(C)cc2oc(=O)c3c(c12)CCCC3 | inactive | –

Compound | Potency | activity change, negative = growth inhibition
Cc1ccc(NC(=O)N(Cc2ccc3c(c2)OCO3)C2CCN(Cc3ccccc3)CC2)cc1F | 23.1 µM (active) | –
CCOC(=O)CNC(=O)N1Cc2cc(N3CCCCC3)ccc2-n2nncc2C1 | inactive | –
CN(C)C(=O)Oc1ccc(OCc2cccc[n+]2C)cc1 | inactive | –
CC(=NC1CCN(Cc2ccccc2)CC1)c1c(O)n(C)c(=O)n(C)c1=O | inactive | –
COc1cccc(N2C(=O)NC(=O)/C(=C\c3cn(C)c4ccccc34)C2=O)c1 | inactive | –
CC(=O)c1ccc(OC(NC(=O)Cc2ccccc2)C(Cl)(Cl)Cl)cc1 (stereo not given) | inactive | –
CN1CCc2cc3c(cc2[C@H]1[C@@H]1OC(=O)c2c1ccc1c2OCO1)OCO3 | inactive | –
O=S(=O)(O)C(F)(F)C(F)(F)C(F)(F)C(F)(F)F | inactive | –
COc1ccccc1-n1c(O)c(C=NC2CC2)c(=O)[nH]c1=O | inactive | –
COc1ccc2c(c1)NP(=S)(c1ccccc1)N2 (stereo not given) | 16.4 µM (active) | –
Nc1ccc([N+](=O)[O-])cc1 | inactive | –
Cc1ccc(OC(=O)N(C)C[C@@H]2OCc3cnnn3CCCC(=O)N([C@H](C)CO)C[C@@H]2C)cc1 | inactive | –
CC(Cc1ccccc1)NC=O (stereo not given) | inactive | –
COc1ccc(NC(=O)N2Cc3ccccc3-n3nncc3C2)cc1 | inactive | –
Cc1cc2ccccn2c1C(C[N+](=O)[O-])c1c(F)cccc1Cl (stereo not given) | 14.6 µM (active) | –
C=Cn1ccnc1P(=S)(c1cc(N(CC)CC)ns1)c1nccn1C=C | inactive | –
CN(C)CC1Oc2ccccc2OC1(O)c1ccccc1 (stereo not given) | 2.06 µM (active) | –
c1ccc(CCCCN2CCC(c3ccccc3)CC2)cc1 | 11.9 µM (active) and 18.4 µM (active) | –
CCOC(=O)[C@]12Cc3cc(OC)ccc3[C@H]1N(C(C)C)C(=O)c1ccccc12 | 6.51 µM (active) | –
Cn1c(O)c(C=Nc2ccc3c(c2)CCC3)c(=O)n(C)c1=O | inactive | –
Cc1nc2ccc(N3CCN(C)CC3)cc2nc1C | inactive | –
Cc1cccc(Cn2cccc(C(=O)Nc3ccc4c(c3)OCCO4)c2=O)c1 | 20.6 µM (active) | –
COc1ccc(CCn2c(O)c(C=NC3CC3)c(=O)[nH]c2=O)cc1OC | inactive | –
O=C(Nc1cccc(OC(=O)N2CCCCC2)c1)N1CCOCC1 | 5.8 µM (active) | –

Compound | Potency | activity change, negative = growth inhibition
Nc1ccc(Cc2ccc(N)c(Cl)c2)cc1Cl | inactive | –
O=c1c2ccccc2nc(CBr)n1-c1ccc(Cl)cc1 | inactive | –
C1CC[C@H]([C@@]23C[C@H](C[C@H]4CCCN[C@H]42)[C@@H]2CCCCN2C3)NC1 | – | -7.17% [at 9.04 µM] (inactive)
Nc1ccc(C(=O)N/N=C2/CN3CCC2CC3)cc1 | inactive | –
N#Cc1c(Cl)c(Cl)c(Cl)c(C#N)c1Cl | 25.1 nM (active) and 517 nM (active) | –
CC[N+]1(C)CCCC(OC(=O)C(O)(c2ccccc2)c2ccccc2)C1 (stereo not given) | inactive | –
COC(=O)C1=C(c2ccccc2)C[C@@H]2CC[C@H]1N2C(=O)N1CCCCC1 | 6.51 µM (active) | –
CC(C)Nc1nc(Cl)nc(NC(C)C)n1 | inactive | –
CC(C)c1ccc(OCC(=O)N2CCCN(C)CC2)cc1 | inactive | –
COc1ccc(-c2cc(NC=O)c3ncc(-c4cc(OC)c(OC)c(OC)c4)n3c2)c(OC)c1 | 0.82 µM (active) | –
CN(C)C(=O)Oc1cc(OC(=O)N(C)C)cc(C(O)CNC(C)(C)C)c1 (stereo not given) | inactive | –
Cc1cccc(OP(=O)(Oc2cccc(C)c2)OC(c2ccccc2)C(F)(F)F)c1 (stereo not given) | 16.4 µM (active) | –
COc1cc(Cl)ccc1Nc1ncc(C(=O)N2CCN(c3ccccc3OC)CC2)c2ccccc12 | 5.8 µM (active) | –
CO[C@@H]1C[C@@H](C[C@H]2CC[C@H](C)[C@@H]([C@@H](C)C(=O)O)O2)O[C@]2(O[C@](C)([C@H]3CC[C@@](C)(C4OC([C@H]5O[C@@](O)(CO)[C@H](C)C[C@@H]5C)C[C@@H]4C)O3)C[C@H]2C)[C@@H]1C (stereo not given in full) | 0.588 µM (active) | –
O=c1[nH]c(=O)n(Cc2ccccc2)c(O)c1/C=N/Nc1c(F)c(F)c(F)c(F)c1F | inactive | –
COC(=O)CN1C(=O)C2(C(C(=O)OC)=C(N)Oc3ccccc32)C2=C1CC(C)(C)CC2=O (stereo not given) | inactive | –
CCCN(C/C=C/I)C1CCc2ccc(O)cc2C1 (stereo not given) | 20.6 µM (active) | –
O=c1c2ccccc2nc(-c2ccc(Cl)cc2Cl)n1-c1ccncc1 | inactive | –
C[N+]1(C)CCOC(O)(c2ccc(-c3ccc(C4(O)C[N+](C)(C)CCO4)cc3)cc2)C1 (stereo not given) | inactive | –
NC(=O)Cn1cc(C(=O)c2ccccc2F)c2ccccc21 | inactive | –
CN1CCN(c2cc(N3CCNCC3)ccc2[N+](=O)[O-])CC1 | 7.31 µM (active) | –
CC(C)CN1CCN(Cc2ccccc2C(F)(F)F)CC1CCO (stereo not given) | inactive | –
